Screen size: about 24,000 compounds; about 70 (0.3%) were called active. Rule as the data show it: active = inhibition above about 30%; inconclusive = no clear call, values can overlap the other calls; inactive = below that. The sample as a whole holds a higher share of actives than the screen did.
Biological target: N-formyl peptide receptor 2 (Homo sapiens) (UniProt P25090)
Test: small molecules displacing FPRL1 fluorescent ligand – cell-based, FPR counter-screen, flow cytometry, primary screen (AID 441);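 also: 0% = buffer alone and 100% = receptor blocker peptide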
Details: FPRL1-expressing cells, fluorescent ligand binding inhibition, hits give high values, concentration not given here

Sequence of N-formyl peptide receptor 2 (Homo sapiens) (P25090 whole entry, looked up): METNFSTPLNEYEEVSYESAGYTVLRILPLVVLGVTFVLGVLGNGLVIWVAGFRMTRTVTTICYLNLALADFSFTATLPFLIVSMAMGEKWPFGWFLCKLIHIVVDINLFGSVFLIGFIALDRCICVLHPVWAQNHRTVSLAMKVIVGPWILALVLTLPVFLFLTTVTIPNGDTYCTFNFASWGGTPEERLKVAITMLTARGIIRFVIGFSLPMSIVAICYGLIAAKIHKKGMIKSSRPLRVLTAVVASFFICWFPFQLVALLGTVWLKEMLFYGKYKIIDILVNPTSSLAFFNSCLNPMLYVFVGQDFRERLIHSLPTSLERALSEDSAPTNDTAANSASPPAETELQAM

Structure (SMILES) | inhibition
CCOC(=O)c1cc2cc(-c3c(C(=O)OCC)oc4cc(O)cc(O)c4c3=O)ccc2o1 | 1.4% (inactive)
O=C(Nc1cccnc1)c1ccc2c(c1)OCO2 | -0.1% (inactive)
O=C(CCSCCc1ccccn1)Nc1nccs1 | 0.5% (inactive)
COc1cccc(CN2C(=O)CCC2(C)C(=O)NC2CCCCCC2)c1 (centres undefined) | 7.7% (inactive)
C/C(N)=C(\C#N)C(=O)NCCc1ccccn1 | -4.6% (inactive)
Cc1c(NC(=O)C(C)OC(=O)c2cc3c4ccccc4n(C)c3s2)c(=O)n(-c2ccccc2)n1C (centres undefined) | 0.1% (inactive)
COC(=O)C1=C(C)OC(N)=C(C#N)C1c1cc(OC)ccc1OC (centres undefined) | 5.9% (inactive)
CC1CCC(NS(=O)(=O)c2ccc3c(c2)n(C)c(=O)c(=O)n3C)CC1 (centres undefined) | -4.7% (inactive)
CCOC(=O)N1CCN(C(=O)c2cnc3n(c2=O)CCS3)CC1 | -0.5% (inactive)
Cc1cc(C)c2c(n1)nn1c(N3CCN(c4cccc(Cl)c4)CC3)cc(C)nc21 | 1.1% (inactive)
COC(=O)C1=C(C)Nc2ncnn2C1c1ccco1 (centres undefined) | 0.6% (inactive)
CCOc1ccc2c(=O)c(-c3ccc4c(c3)OCCCO4)c(C)oc2c1 | -9.1% (inactive)
Cc1cc(N2C(=O)C(=O)/C(=C(/O)c3ccc(Cl)cc3)C2c2cccc(Br)c2)no1 (centres undefined) | -2.5% (inactive)
Clc1ccc(Cn2ncc3c(NCc4cccnc4)ncnc32)cc1 | -5.1% (inactive)
Cc1ccc(Nc2cc(=O)n(C3CCCCC3)c(=O)[nH]2)cc1C | -0.5% (inactive)
COc1ccc(CCNC(=O)CSc2nnc(CNC(=O)c3cccs3)o2)cc1OC | 1.2% (inactive)
CC1(C)CC(O)C(CCC(O)c2ccccc2)C(C)(C)N1 (centres undefined) | 6.7% (inactive)
COc1cccc(NC(=O)C2CCCN2C(=O)OCc2ccccc2)c1 (centres undefined) | 0.3% (inactive)
CCCSc1nc2c(c(=O)[nH]c(=O)n2C)n1CCc1ccccc1 | 0.6% (inactive)
Cc1cccc(N2C(=O)SC(N(CC(=O)O)c3cccc(C)c3)C2=O)c1 (centres undefined) | 0.6% (inactive)

Structure (SMILES) | inhibition
c1ccc(Cc2nn3c(Cn4cnc5ccccc54)nnc3s2)cc1 | 4.2% (inactive)
CCOc1ccccc1NC(=O)c1cc(S(=O)(=O)N2CCC3(CC2)OCCO3)ccc1F | -14.8% (inactive)
COc1cc2c(cc1OC)C(c1ccc(C)o1)CC(=O)N2 (centres undefined) | -0.6% (inactive)
CCOC(=O)c1cnc(-n2nc(C)cc2C)nc1Nc1cccc(C(C)=O)c1 | 9% (inactive)
CCC1=C(C(=O)OC)C(c2cc(OC)ccc2OC)C(C#N)=C(N)O1 (centres undefined) | -1.1% (inactive)
CCOC(=O)c1cn(CC(=O)Nc2ccc(C(C)C)cc2)nn1 | 1.8% (inactive)
Cc1cccc(NC(=O)CN2CCCN(S(=O)(=O)c3ccc(Br)s3)CC2)c1 | 6.3% (inactive)
COc1ccccc1C(=O)NCCn1cc(SCC(=O)NCc2ccco2)c2ccccc21 | 2.6% (inactive)
CCCCN(CC)C(=O)CN(C)S(=O)(=O)c1cccc2nsnc12 | 1% (inactive)
CC(=O)Nc1ccc(-c2cn3cccnc3n2)cc1 | 2.3% (inactive)
COC(=O)c1ccc(CN(c2ccccc2OC)S(=O)(=O)c2cccs2)o1 | -4.4% (inactive)
CCOc1cccc(-c2nnc3sc(COc4ccc(OC)cc4)nn23)c1 | -1% (inactive)
C[N+](C)(C)CCOP(=O)([O-])OC[C@H](O)CO | 5.6% (inactive)
CCOC(=O)c1ccc2[nH]c(C)c(CN3CCN(C)CC3)c(=O)c2c1 | -3.9% (inactive)
Cc1nc2ncnn2c(C)c1CCC(=O)N1CCN(C(=O)c2ccco2)CC1 | -3.3% (inactive)
COc1ccc(OC)c(NC(=O)CC(Cc2ccccc2OC)C(=O)O)c1 (centres undefined) | 9.6% (inactive)
COc1ccccc1N1CCN(c2nc3ccccc3n3nnnc23)CC1 | -3.6% (inactive)
Cc1cccc(N2CCN(C(=O)c3cc4c(=O)[nH]c5ccccc5c4n3C)CC2)c1C | -5% (inactive)
COc1ccc(NC(C)=O)cc1NC(=O)CN1CCN(c2ccccn2)CC1 | -0.9% (inactive)
Cc1cc(Nc2ccccc2)n(CCC#N)n1 | 9.1% (inactive)

Structure (SMILES) | inhibition
Brc1cnc(N2CCCC2)nc1N1CCCCC1 | 0.1% (inactive)
Fc1ccccc1C(c1nnnn1Cc1ccc2c(c1)OCO2)N1CCN(Cc2ccccc2)CC1 (centres undefined) | 10.3% (inactive)
CC(NC(=O)COc1ccccc1)C(=O)NC1=NCCS1 (centres undefined) | 5.2% (inactive)
COc1ccc(S(=O)(=O)NC2(C(F)(F)F)N=C3SCCN3C2=O)cc1 (centres undefined) | 0.8% (inactive)
Cn1c(=O)[nH]c(=O)c2c1nc(CN(Cc1ccccc1)Cc1ccccc1)n2CCN1CCOCC1 | -0.1% (inactive)
Cc1ncn(C23CC4CC(CC(O)(C4)C2)C3)n1 | 8.2% (inactive)
CCOC(=O)n1c(SCC(=O)N(CC)CC)nc2ccccc21 | -1.8% (inactive)
CC(=O)NC1CC2CCCC(C1)N2CC(=O)Nc1ccccc1 (centres undefined) | 2.2% (inactive)
CCOc1ccc(-c2nnn(CC(=O)N3CCN(c4ccc(F)cc4)CC3)n2)cc1OCC | -1.6% (inactive)
CCOC(=O)c1ccc(NC(=O)Cn2nnc(-c3ccc(C)cc3)n2)cc1 | 3.3% (inactive)
CC1=C(C(=O)Nc2ccccc2)C(c2cccs2)C(C#N)=C(SCC#N)N1 (centres undefined) | -2.4% (inactive)
COc1cccc(Nc2nnc(SCC(=O)N3CC(C)OC(C)C3)s2)c1 (centres undefined) | -0.3% (inactive)
CC1Cc2nc(SCC(=O)Nc3ccccc3F)n(C)c(=O)c2S1 (centres undefined) | -4.6% (inactive)
COc1ccc(Cc2nnc(NC(=O)Cc3cccs3)s2)cc1 | -1.5% (inactive)
CCOC(=O)N1CCC(Nc2c(NCCN3CCN(c4cccc(Cl)c4)CC3)c(=O)c2=O)CC1 | 8% (inactive)
O=C(O)Cc1ccc(NC(=O)C2CCCCC2C(=O)O)cc1 (centres undefined) | -3.1% (inactive)
O=C(Cn1cnc2c(nnn2Cc2ccc(F)cc2)c1=O)NCc1ccc2c(c1)OCO2 | -2.3% (inactive)
CN(Cc1ccccc1)C(=O)CCNC(=O)Cn1cnc2ccccc2c1=O | -4.8% (inactive)
CCOC(=O)c1oc2ccccc2c1NC(=O)c1cccs1 | -9.1% (inactive)

Source: PubChem BioAssay AID441 (NMMLSC, 2006)
